This note sets out measurements from PubChem BioAssay (EPA / NIEHS).

Where “and” joins values, the source holds several entries; their conditions need not be identical. Equal entries are not always repeated. Records with an inconclusive call do not appear. A structure can be active in one record and inactive in another. Calls of active or inactive are those of the source. The calls were made as follows: active = hit-call score of the fitted dose curve at least 0.9, where 1 is the maximum; inconclusive = response in the unintended direction; inactive = score below 0.9.

Test [1] in a line: NVS_IC_rCaBTZCHL: NovaScreen (NVS) Ion Channel Assay for Calcium Channel, Type L, Benzothiazepine Site (CaBTZCHL) (AID 2283337). In outline:
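Benzothiazepine-site binding was assessed in a tissue-derived, cell-free rat cortical membrane system. After 1.5 h exposure, radioactivity retained on filters was quantified by scintillation; positive and negative controls accompanied every plate.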

Test [2] deals with bovine Gamma-Aminobutyric Acid Type A Receptor Agonist (GABAR Agonist), GABRA1 (gene 780973) (UniProt P08219). Put plainly: NVS_LGIC_bGABAR_Agonist: NovaScreen (NVS) Ligand-Gated Ion Channel Assay for bovine Gamma-Aminobutyric Acid Type A Receptor Agonist (GABAR Agonist) (AID 2283338). In outline: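 Radioligand binding to bovine cerebellar membranes in agonist format, read by filter-based scintillation counting after 1 h. Primary screen in duplicate at 25 uM, with actives followed in concentration series. Gain of signal versus DMSO.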
bovine Gamma-Aminobutyric Acid Type A Receptor Agonist (GABAR Agonist), GABRA1 (gene 780973), sequence (P08219 whole entry, looked up): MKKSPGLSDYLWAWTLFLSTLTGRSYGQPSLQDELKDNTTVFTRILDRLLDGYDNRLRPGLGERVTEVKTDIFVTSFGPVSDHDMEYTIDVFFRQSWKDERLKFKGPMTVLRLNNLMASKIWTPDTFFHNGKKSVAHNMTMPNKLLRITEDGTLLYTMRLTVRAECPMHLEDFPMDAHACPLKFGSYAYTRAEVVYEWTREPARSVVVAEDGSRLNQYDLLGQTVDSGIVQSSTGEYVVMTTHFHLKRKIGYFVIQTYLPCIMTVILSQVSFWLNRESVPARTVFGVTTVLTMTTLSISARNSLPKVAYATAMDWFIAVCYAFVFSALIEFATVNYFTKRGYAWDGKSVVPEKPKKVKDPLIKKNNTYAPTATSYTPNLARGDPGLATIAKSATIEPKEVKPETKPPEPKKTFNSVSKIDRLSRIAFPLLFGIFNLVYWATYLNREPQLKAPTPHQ

For test [3], the target named is bovine Estrogen Receptor (ER), ESR1 (gene 407238) (UniProt P49884). Description: NVS_NR_bER: NovaScreen (NVS) Nuclear Receptor Binding Assay for bovine Estrogen Receptor (ER) (AID 2283345).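 Also: actives lower the bound radioligand count which means they displace the ER ligand.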 An outline of the steps: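 Cell-free radioligand binding with receptor from bovine uterine membranes, read by scintillation counting 18 h after dosing. Loss of specific binding was scored against DMSO; primary screen at 25 uM in duplicate, actives then run as concentration series.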
bovine Estrogen Receptor (ER), ESR1 (gene 407238), sequence (P49884 whole entry, looked up): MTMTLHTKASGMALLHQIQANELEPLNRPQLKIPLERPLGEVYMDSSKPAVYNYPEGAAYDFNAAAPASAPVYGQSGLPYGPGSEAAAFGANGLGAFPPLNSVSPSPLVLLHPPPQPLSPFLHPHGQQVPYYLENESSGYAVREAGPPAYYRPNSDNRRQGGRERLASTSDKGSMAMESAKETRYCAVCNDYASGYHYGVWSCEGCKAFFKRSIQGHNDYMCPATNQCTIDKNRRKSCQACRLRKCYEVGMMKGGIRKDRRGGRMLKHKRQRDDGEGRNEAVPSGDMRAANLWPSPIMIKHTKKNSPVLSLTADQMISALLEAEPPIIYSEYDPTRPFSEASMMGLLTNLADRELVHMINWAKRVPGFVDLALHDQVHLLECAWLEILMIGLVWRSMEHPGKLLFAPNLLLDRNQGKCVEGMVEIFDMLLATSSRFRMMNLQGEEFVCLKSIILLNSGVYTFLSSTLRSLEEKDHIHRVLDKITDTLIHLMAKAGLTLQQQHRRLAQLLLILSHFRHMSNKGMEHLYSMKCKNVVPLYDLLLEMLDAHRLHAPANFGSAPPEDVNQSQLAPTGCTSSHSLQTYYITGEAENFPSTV

For test [4], the target named is Estrogen receptor (Homo sapiens) (UniProt P03372). Description: NVS_NR_hER: NovaScreen (NVS) Nuclear Receptor Binding Assay for human Estrogen Receptor (ER) (AID 2283348). In outline:
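Cell-free MCF7-derived ER preparation, specific radioligand displaced by test compound, read by scintillation counting 18 h post-dosing. Duplicate single-point 25 uM screen, then concentration-response confirmation; DMSO baseline.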

Test [5] has the same target. Put plainly: OT_ER_ERaERa_1440: Odyssey Thera (OT) 24-hour HEK293T Protein-Complementation Assay for Estrogen Receptor-alpha/-alpha Homodimer (AID 2283349).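 Also: hits raise fluorescence above DMSO for agonists and antagonists alike.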 An outline of the steps: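 HEK293T, stable ERα LBD (aa 310-547) homodimer PCA; 24 h compound exposure; mean fluorescence intensity (nuclear for agonists, nuclear plus cytoplasmic for antagonists) vs vehicle; positive fitting direction, DMSO baseline.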

Test [6] concerns the target chimpanzee Androgen Receptor (AR), AR (gene 747460) (UniProt O97775). Put plainly: NVS_NR_cAR: NovaScreen (NVS) Nuclear Receptor Binding Assay for chimpanzee Androgen Receptor (AR) (AID 2283346).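 Also: radioligand displacement from AR measured by scintillation counting in a cell-free assay; a loss of bound radioligand signal versus DMSO counts as binding.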 In outline:
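Cell-free competition binding with insect-cell (Sf9/Sf21) extracted chimpanzee AR; scintillation signal from lysate at 72 h. Screened in duplicate at 25 uM, then concentration-response for actives; fitting relative to DMSO.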

Test [7] deals with human Constitutive Androstane Receptor (CAR), NR1I3 (gene 9970) (UniProt Q14994). Put plainly: NVS_NR_hCAR_Antagonist: NovaScreen (NVS) Nuclear Receptor Binding Assay for human Constitutive Androstane Receptor Antagonism (CAR) (AID 2283344). In outline: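 Single 25 uM duplicate primary screen, with concentration-series follow-up on actives. Cell-free binding format run in antagonist mode, TR-FRET signal taken 1 h post-dose; activity is signal loss relative to DMSO.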
human Constitutive Androstane Receptor (CAR), NR1I3 (gene 9970), sequence (Q14994 whole entry, looked up): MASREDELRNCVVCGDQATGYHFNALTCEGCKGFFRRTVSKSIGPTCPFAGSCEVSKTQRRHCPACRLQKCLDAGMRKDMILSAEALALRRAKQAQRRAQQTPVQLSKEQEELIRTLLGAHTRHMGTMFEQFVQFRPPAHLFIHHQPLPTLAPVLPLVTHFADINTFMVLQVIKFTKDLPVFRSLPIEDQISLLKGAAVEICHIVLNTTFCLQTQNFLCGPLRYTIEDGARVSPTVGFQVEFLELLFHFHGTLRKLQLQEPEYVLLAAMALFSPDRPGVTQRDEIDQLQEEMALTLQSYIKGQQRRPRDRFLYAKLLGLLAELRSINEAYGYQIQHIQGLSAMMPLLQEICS

chimpanzee Androgen Receptor (AR), AR (gene 747460), sequence (O97775 whole entry, looked up): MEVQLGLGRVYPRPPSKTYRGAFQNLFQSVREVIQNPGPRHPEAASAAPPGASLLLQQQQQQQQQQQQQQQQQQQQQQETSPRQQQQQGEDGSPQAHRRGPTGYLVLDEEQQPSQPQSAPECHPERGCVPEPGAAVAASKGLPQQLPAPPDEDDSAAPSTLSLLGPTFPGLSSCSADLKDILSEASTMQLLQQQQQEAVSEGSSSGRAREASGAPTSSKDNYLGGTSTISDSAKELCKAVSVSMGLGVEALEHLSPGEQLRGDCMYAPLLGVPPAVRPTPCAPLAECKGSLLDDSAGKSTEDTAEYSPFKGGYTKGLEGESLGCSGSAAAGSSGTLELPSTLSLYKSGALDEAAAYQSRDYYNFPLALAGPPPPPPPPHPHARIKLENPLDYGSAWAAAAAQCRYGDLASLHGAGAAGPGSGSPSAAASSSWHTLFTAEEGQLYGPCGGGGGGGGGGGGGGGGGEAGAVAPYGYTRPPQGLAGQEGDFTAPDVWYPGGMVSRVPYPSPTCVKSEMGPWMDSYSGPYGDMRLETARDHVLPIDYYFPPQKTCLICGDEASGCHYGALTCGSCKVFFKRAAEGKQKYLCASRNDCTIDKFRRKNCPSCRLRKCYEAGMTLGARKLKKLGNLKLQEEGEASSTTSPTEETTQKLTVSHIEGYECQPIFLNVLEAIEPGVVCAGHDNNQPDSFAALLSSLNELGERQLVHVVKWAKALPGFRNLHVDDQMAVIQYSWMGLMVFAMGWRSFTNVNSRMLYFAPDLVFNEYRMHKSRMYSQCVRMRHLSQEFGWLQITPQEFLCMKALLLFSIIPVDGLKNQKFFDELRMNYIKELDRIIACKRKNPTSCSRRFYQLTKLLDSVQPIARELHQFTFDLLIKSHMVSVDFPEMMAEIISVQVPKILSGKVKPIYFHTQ
Estrogen receptor (Homo sapiens), sequence (P03372 whole entry, looked up): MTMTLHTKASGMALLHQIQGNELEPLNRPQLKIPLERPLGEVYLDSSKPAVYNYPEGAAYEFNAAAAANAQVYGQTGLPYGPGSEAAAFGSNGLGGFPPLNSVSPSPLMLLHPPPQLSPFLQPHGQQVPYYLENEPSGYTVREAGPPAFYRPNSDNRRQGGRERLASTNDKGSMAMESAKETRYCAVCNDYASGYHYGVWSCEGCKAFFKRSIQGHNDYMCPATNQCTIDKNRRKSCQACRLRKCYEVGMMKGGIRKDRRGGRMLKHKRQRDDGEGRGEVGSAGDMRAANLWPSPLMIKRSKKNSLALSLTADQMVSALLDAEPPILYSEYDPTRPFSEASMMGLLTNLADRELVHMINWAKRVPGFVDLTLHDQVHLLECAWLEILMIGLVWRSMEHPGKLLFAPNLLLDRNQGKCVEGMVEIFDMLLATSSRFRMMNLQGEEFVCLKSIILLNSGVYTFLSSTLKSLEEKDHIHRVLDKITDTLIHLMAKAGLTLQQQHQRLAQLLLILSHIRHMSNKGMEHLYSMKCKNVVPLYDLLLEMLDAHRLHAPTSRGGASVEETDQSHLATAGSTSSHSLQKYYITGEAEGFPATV

For orientation: AC50 means the concentration giving half of the maximal activity seen. For `C[C@]12CC[C@@H]3c4ccc(O)cc4C[C@@H](CCCCCCCCCS(=O)CCCC(F)(F)C(F)(F)F)[C@H]3[C@@H]1CC[C@@H]2O` (stereo partly drawn), the half-maximal activity concentration (AC50) in test [1] is 1.45 µM (active).

For the molecule `CC(C)(c1ccc(O)cc1)c1ccc(O)cc1`, the outcome in test [1] was inactive.

Take `COc1nc(C)nc(NC(=O)NS(=O)(=O)c2ccccc2OCCCl)n1`: in test [2], the outcome was inactive.

With `CCOC(=O)C(C)Oc1ccc(Oc2cnc3cc(Cl)ccc3n2)cc1` (stereo not drawn), the call in test [3], in test [4] and in test [5] was inactive.

Take `OB(O)O`: the outcome in test [5] was inactive.

Regarding `CSC(=O)c1cccc2nnsc12`, the concentration at half-maximal activity (AC50) in test [6] is 1.02 µM (active). Moreover, the molecule was classed as inactive in test [5].

`CCOC(=O)c1ccc(O)cc1`: the call in test [3], in test [6], in test [4] and in test [5] was inactive. Moreover, the concentration at half-maximal activity (AC50) in test [4] is 10.5 µM (active) and 4.61 µM (active); in test [5], 47 µM (active) and 52.6 µM (active) and 67.5 µM (active).

`CCCOC(=O)c1ccc(C(=O)OCCC)nc1`: the outcome in test [7] and in test [5] was inactive.

As to `CCCCOC(=O)C(C)Oc1ccc(Oc2ccc(C(F)(F)F)cn2)cc1` (stereo not drawn), the outcome in test [3] and in test [5] was inactive.

Regarding `CCOC(=O)COc1cc(-n2ncc(C(F)(F)F)c(C)c2=O)c(F)cc1Cl`, the molecule was classed as inactive in test [3], in test [4] and in test [5].

Take `CN(C)C(=O)Nc1ccc(Cl)c(Cl)c1`: the half-maximal activity concentration (AC50) in test [6] was 25 µM (active). The call in test [5] was inactive.

Take `CCOC(=O)NCCOc1ccc(Oc2ccccc2)cc1`: the molecule was classed as inactive in test [7] and in test [5].

As for `O=C(c1ccccc1)C1CCCCC1`, the molecule was called inactive in test [3], in test [4] and in test [5].

For `c1ccc2[nH]c(-c3cscn3)nc2c1`, in test [5], the molecule was classed as inactive.

Regarding `CCCN(CCC)c1c([N+](=O)[O-])cc(C(F)(F)F)c(N)c1[N+](=O)[O-]`, the call in test [5] was inactive.

`CCN(CC)C(=O)c1cccc(C)c1`: the outcome in test [4] and in test [5] was inactive.

Turning to `N[C@@H](Cc1cc(I)c(Oc2ccc(O)c(I)c2)c(I)c1)C(=O)O`, the concentration at half-maximal activity (AC50) in test [7] was 20 µM (active); in test [4], 7.8 µM (active) and 8.49 µM (active) and 6.72 µM (active). Further, the result in test [3], in test [6], in test [4] and in test [5] was inactive.

Turning to `COCCO`, the result in test [3] and in test [5] was inactive.

For `O=C(O)c1ccccc1`, the molecule was classed as inactive in test [4] and in test [5].

On to `COc1c(Cl)ccc(Cl)c1C(=O)O`, for which the molecule was classed as inactive in test [3], in test [4] and in test [5].

Turning to `CCSC(=O)N(CC(C)C)CC(C)C`, the molecule was classed as inactive in test [5].

For `CCN(Cc1c(F)cccc1Cl)c1c([N+](=O)[O-])cc(C(F)(F)F)cc1[N+](=O)[O-]`, in test [5], the concentration at half-maximal activity (AC50) was 15.2 µM (active).

For the molecule `CCCCOC(=O)[C@@H](C)Oc1ccc(Oc2ccc(C(F)(F)F)cn2)cc1`, in test [5], the molecule was called inactive.

With `O=C(O)C1(C(=O)Nc2ccc(Cl)cc2Cl)CC1`, in test [7], the AC50 is 9.08 µM (active). The call in test [5] was inactive.

Turning to `COC(=O)c1ccc(CNS(C)(=O)=O)cc1S(=O)(=O)NC(=O)Nc1nc(OC)cc(OC)n1`, the call in test [7] and in test [4] was inactive.

In the case of `O=C(Nc1ccc([N+](=O)[O-])cc1Cl)c1cc(Cl)ccc1O`, in test [5], the outcome was inactive.

For the molecule `C#CCOC(=O)[C@@H](C)Oc1ccc(Oc2ncc(Cl)cc2F)cc1`, the molecule was called inactive in test [4] and in test [5].

On to `CCCCCOC(=O)COc1cc(N2C(=O)C3=C(CCCC3)C2=O)c(F)cc1Cl`, for which the call in test [4] and in test [5] was inactive.
